This is an account of results in publication PMC5540273 (PLoS ONE, 2017).

Test systems include TLK1; TLK2; TNIK; TNK1; TNK2; TNNI3K; TRKB; TRPM6; TSSK1B; TSSK3; TTK; TXK; TYRO3; ULK1; ULK2.
What all share (settings): concentration: 1 μM, replicates: in singlicate; n = 1
In a further assay the test system is T1, TIE2.
T1 construct: gene TEK

For a further assay, the system named is T2, TRKA.
T2 construct: gene NTRK1

Another assay has as its system T3, TRKC.
T3 construct: gene NTRK3

In assay [1] the test system is TYK2(JH1domain-catalytic).
Assay [2] has as its system TYK2(JH2domain-pseudokinase).
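Further: KINOMEscan kinase panel screen.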

`Cl.c1ccc(Cn2cnc3cc(Nc4ncnc5ccccc45)ccc32)cc1` [GW272142]: the “%Inh” value in the assay with TIE2 was found to be 0%; with TLK1, 0%; in the assay with TLK2, 0%; in the assay on TNIK, 0%; in the assay with TNK1 it was 0%; in the assay with TNK2, 15%. In addition, the “%Inh” value amounted to 0% in the assay with TNNI3K; 0% in the assay on TRKA; 0% in the assay with TRKB; 0% with TRKC; 0% with TRPM6; 12% with TSSK1B. Further, the “%Inh” value came out at 10% in the assay with TSSK3; 0% with TTK; 0% in the assay with TXK; 13% in [1]; 21% in assay [2]; 0% in the assay on TYRO3. Further, the “%Inh” value came out at 7% in the assay on ULK1 and 0% in the assay with ULK2.
With `CCC(=O)c1c(-c2ccccc2)c2cc(Cl)ccc2c(=O)n1Cc1cc(S(C)(=O)=O)n(CC(N)=O)n1`, the “%Inh” value turned out to be 24% in the assay on TIE2; 2% with TLK1; 0% in the assay on TLK2; 4% with TNIK; 0% with TNK1; 0% with TNK2. Further, the “%Inh” value in the assay with TNNI3K, with TRKA, in the assay with TRKB, in the assay on TRKC, with TRPM6 and with TSSK1B was 0% throughout. For the same compound, the “%Inh” value is listed as 0% in the assay with TSSK3; 8% in the assay on TTK; 0% with TXK; 0% in assay [1]; 0% in assay [2]; 0% with TYRO3. The “%Inh” value in the assay on ULK1 and in the assay on ULK2 was 0% each time.
Turning to `COc1cccc(C2=C(Nc3cccc(C(=O)O)c3)C(=O)NC2=O)c1` [SB-390770], the “%Inh” value in the assay with TIE2 amounted to 37%; with TLK1, 7%; in the assay on TLK2 it was 0%; with TNIK it was 4%; with TNK1 it was 0%; in the assay with TNK2, 12%. In addition, the “%Inh” value in the assay with TNNI3K is 8%; in the assay with TRKA, 56%; with TRKB, 0%; in the assay with TRKC, 0%; in the assay with TRPM6, 15%; with TSSK1B, 23%. In addition, the “%Inh” value was found to be 15% in the assay with TSSK3; 0% in the assay on TTK; 48% in the assay with TXK; 19% in assay [1]; 0% in assay [2]; 0% with TYRO3. Moreover, the entries for the “%Inh” value in the assay on ULK1 and in the assay with ULK2 were 26% and 6%, respectively.
Consider `C[C@@H]1CC[C@H](C(=O)NC2CCCCC2)CN1c1cc(-c2ccc3c(N)n[nH]c3c2)nc(N)n1` [GSK2291363], for which the “%Inh” value in the assay on TIE2 is recorded as 0%; with TLK1 it was 5%; in the assay on TLK2 it was 0%; with TNIK, 8%; in the assay with TNK1, 0%; with TNK2, 18%. Further, the “%Inh” value is given as 5% with TNNI3K; 9% in the assay on TRKA; 0% with TRKB; 0% in the assay with TRKC; 16% in the assay on TRPM6; 31% in the assay on TSSK1B. The “%Inh” value with TSSK3 was determined as 31%; in the assay with TTK, 16%; in the assay with TXK, 6%; in assay [1], 0%; in assay [2] it was 23%; in the assay on TYRO3 it was 0%. Also, the entries for the “%Inh” value in the assay on ULK1 and in the assay with ULK2 were 6% and 0%, respectively.
Consider `CCc1ccc(-c2ccc3c(c2)-c2nn(C)cc2S(=O)(=O)N3C)cc1`, for which the “%Inh” value with TIE2 amounted to 0%; in the assay with TLK1, 35%; in the assay on TLK2 it was 0%; in the assay on TNIK, 38%; in the assay with TNK1, 14%; in the assay with TNK2 it was 0%. Further, the “%Inh” value in the assay on TNNI3K, in the assay with TRKA, in the assay with TRKB, in the assay with TRKC, in the assay with TRPM6 and in the assay with TSSK1B was 0% throughout. Besides, the “%Inh” value (in the assay on TSSK3; with TTK; in the assay with TXK; in [1]; in assay [2]; with TYRO3) was 0% throughout. The “%Inh” value in the assay with ULK1 and in the assay on ULK2 was 0% in each case.
As to `COc1cccc(C2=C(N(C)c3ccccc3)C(=O)NC2=O)c1` [SB-334865], the “%Inh” value with TIE2 is recorded as 0%; in the assay on TLK1 it was 4%; with TLK2, 4%; with TNIK it was 0%; with TNK1, 0%; in the assay with TNK2 it was 19%. Besides, the “%Inh” value with TNNI3K amounted to 11%; in the assay on TRKA it was 0%; in the assay on TRKB, 0%; in the assay with TRKC, 23%; in the assay on TRPM6 it was 26%; in the assay with TSSK1B it was 0%. The “%Inh” value in the assay on TSSK3 stood at 7%; with TTK, 0%; in the assay on TXK, 22%; in assay [1], 12%; in [2], 42%; in the assay with TYRO3 it was 0%. For the same compound, the results for the “%Inh” value with ULK1 and with ULK2 were 19% and 0%, respectively.
For the compound `COc1ccc(-c2cc3c(C)nc(N)nc3n([C@H]3CC[C@H](OCCO)CC3)c2=O)cn1`, the “%Inh” value with TIE2 is 0%; with TLK1 it was 14%; in the assay with TLK2 it was 0%; in the assay on TNIK, 0%; with TNK1, 34%; in the assay with TNK2, 0%. Besides, the “%Inh” value worked out at 1% with TNNI3K; 0% in the assay with TRKA; 0% in the assay on TRKB; 0% in the assay on TRKC; 0% in the assay on TRPM6; 2% with TSSK1B. Besides, the “%Inh” value in the assay on TSSK3 stood at 0%; in the assay with TTK, 0%; with TXK, 2%; in assay [1], 0%; in [2] it was 0%; in the assay with TYRO3, 0%. Further, the “%Inh” value in the assay on ULK1 and in the assay with ULK2 was 0% in each case.
Consider `Nc1ncnc2c1ncn2-c1cccc2ccccc12` [SKF-97184], for which the “%Inh” value was 0% with TIE2; 0% with TLK1; 18% with TLK2; 10% in the assay on TNIK; 0% in the assay with TNK1; 0% in the assay on TNK2. The “%Inh” value came to 0% in the assay with TNNI3K; 25% in the assay with TRKA; 0% in the assay with TRKB; 6% in the assay with TRKC; 39% with TRPM6; 0% in the assay on TSSK1B. The “%Inh” value worked out at 0% with TSSK3; 23% with TTK; 0% with TXK; 68% in assay [1]; 37% in assay [2]; 0% in the assay on TYRO3. The “%Inh” value with ULK1 is listed as 24%; in the assay with ULK2 it was 16%.
For the compound `COc1ccc(CNC(=O)NC2CCN(c3ccnc(Nc4ccc(F)cc4)n3)C2)cc1` (centres unmarked) [GSK1379706], the “%Inh” value in the assay on TIE2 amounted to 2%; in the assay on TLK1 it was 26%; in the assay with TLK2, 16%; with TNIK it was 0%; in the assay with TNK1, 0%; in the assay on TNK2, 10%. The “%Inh” value was found to be 10% in the assay on TNNI3K; 54% with TRKA; 26% with TRKB; 44% with TRKC; 4% in the assay with TRPM6; 0% in the assay on TSSK1B. The “%Inh” value with TSSK3 is given as 21%; in the assay on TTK, 21%; in the assay with TXK, 0%; in assay [1], 27%; in assay [2], 23%; in the assay on TYRO3 it was 0%. In addition, the “%Inh” value in the assay on ULK1 and in the assay with ULK2 was 0% in each case.
As for `O=C(Nc1n[nH]c2nc(-c3ccccc3)c(Br)cc12)C1CC1` [SB-708998], the “%Inh” value in the assay on TIE2 came out at 11%; with TLK1, 0%; in the assay on TLK2, 0%; in the assay with TNIK, 14%; in the assay on TNK1, 0%; in the assay with TNK2, 10%. In addition, the “%Inh” value came out at 0% in the assay on TNNI3K; 28% with TRKA; 0% in the assay with TRKB; 11% in the assay on TRKC; 18% in the assay with TRPM6; 25% with TSSK1B. The “%Inh” value turned out to be 14% in the assay with TSSK3; 24% in the assay on TTK; 14% in the assay on TXK; 14% in assay [1]; 1% in [2]; 0% with TYRO3. Moreover, the entries for the “%Inh” value with ULK1 and with ULK2 were 30% and 0%, respectively.
